Inconclusive results are not listed. Active and inactive are the calls of the source. Rule for the calls, unless noted: active = hit-call score of the fitted dose curve at least 0.9, where 1 is the maximum; inactive = score below 0.9.
Assays:
[1] = target: Steroid hormone receptor ERR1 (Homo sapiens) (UniProt P11474); assay: ATG_ERRa_TRANS: Attagene TRANS-FACTORIAL HepG2 Assay for human Estrogen-Related Receptor alpha (ERRa) (AID 2282971; active = hit-call score of the fitted dose curve at least 0.9, where 1 is the maximum); settings: HepG2 Attagene TRANS reporter, ERRa transactivation
How it was run: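 HepG2 cells transiently transfected with multiplexed GAL4-UAS reporter units reading chimeric ERRa-Gal4 activity; 24 h compound exposure. Reporter mRNA measured by RT-PCR, 6-FAM labelling, HpaI digest and capillary electrophoresis; gain of signal fitted versus DMSO baseline.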

[2] = read-out: Interferon-gamma inducible Protein 10 (IP10), CXCL10 (gene 3627); assay: BSK_KF3CT_IP10: BioMAP Diversity Plus: KF3CT Assay for Interferon-gamma inducible Protein 10 (IP10) Biomarker Activity (AID 2283068); settings: primary human keratinocytes with fibroblasts; actives raise or lower the signal
How it was run: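 ELISA read-out of IP-10 after 24 h chemical dosing of human skin primary co-culture (keratinocytes, foreskin fibroblasts). Gain or loss of signal relative to DMSO, bidirectional curve fit.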

[3] = read-out: Interleukin-1 alpha (IL1a), IL1A (gene 3552); assay: BSK_KF3CT_IL1a: BioMAP Diversity Plus: KF3CT Assay for Interleukin-1 alpha (IL1a) Biomarker Activity (AID 2283070); settings: primary human keratinocytes with fibroblasts; actives raise or lower the signal
How it was run: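 Primary human keratinocyte plus foreskin fibroblast co-culture, dosed and measured at 24 h in 96-well plates. IL-1a level quantified by ELISA; bidirectional fit relative to DMSO.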

[4] = read-out: TIMP metallopeptidase inhibitor 2 (TIMP2), TIMP2 (gene 7077); assay: BSK_KF3CT_TIMP2: BioMAP Diversity Plus: KF3CT Assay for TIMP metallopeptidase inhibitor 2 (TIMP2) Biomarker Activity (AID 2283071); settings: primary human keratinocytes with fibroblasts; actives raise or lower the signal
How it was run: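 Co-culture of human primary keratinocytes and foreskin fibroblasts, measured 24 h after chemical dosing. TIMP-2 quantified by ELISA and fitted in both directions relative to DMSO. Cytotoxicity checked in parallel cultures by SRB total-protein staining.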

[5] = read-out: Matrix Metallopeptidase 9 (MMP9), MMP9 (gene 4318); assay: BSK_KF3CT_MMP9: BioMAP Diversity Plus: KF3CT Assay for Matrix Metallopeptidase 9 (MMP9) Biomarker Activity (AID 2283074); settings: primary human keratinocytes with fibroblasts; actives raise or lower the signal
How it was run: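 Human keratinocyte and foreskin fibroblast co-culture exposed to chemicals for 24 h; MMP9 biomarker measured by ELISA, bidirectional fitting relative to DMSO; cytotoxicity tracked by SRB total protein staining in parallel cultures.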

[6] = read-out: urokinase plasminogen activator (uPA), PLAU (gene 5328); assay: BSK_KF3CT_uPA: BioMAP Diversity Plus: KF3CT Assay for urokinase plasminogen activator (uPA) Biomarker Activity (AID 2283075); settings: primary human keratinocytes with fibroblasts; actives raise or lower the signal
How it was run: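 Primary human keratinocyte/foreskin fibroblast co-culture exposed to chemical; uPA measured by ELISA at 24 h. Bidirectional fit versus DMSO, with parallel SRB total-protein staining for cytotoxicity.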

[7] = read-out: CD40, CD40 (gene 958); assay: BSK_LPS_CD40: BioMAP Diversity Plus: LPS Assay for CD40 Biomarker Activity (AID 2283076); settings: primary human HUVEC with PBMC; actives raise or lower the signal
How it was run: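 Primary human umbilical vein endothelial cells co-cultured with peripheral blood mononuclear cells, LPS-stimulated, were dosed with chemical and read 24 h later. CD40 levels were measured by ELISA and fitted bidirectionally against DMSO as negative control and baseline.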

[8] = read-out: E-selectin (Homo sapiens) (UniProt P16581); assay: BSK_LPS_Eselectin: BioMAP Diversity Plus: LPS Assay for Eselectin Biomarker Activity (AID 2283077); settings: primary human HUVEC with PBMC; actives raise or lower the signal
How it was run: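 Human umbilical vein endothelial cells co-cultured with peripheral blood mononuclear cells under LPS stimulation; E-selectin measured by ELISA 24 h after chemical dosing. Activity fitted bidirectionally against DMSO as negative control and baseline.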

[9] = BSK_LPS_SRB: Viability Assessment in the BioMAP Diversity Plus: LPS Assay (AID 2283079); settings: primary human HUVEC with PBMC;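 note: total protein by sulforhodamine B absorbance as a cytotoxicity measure; measured one day after compound addition; fitted in both directions against DMSO so loss or gain of signal counts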
How it was run: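 Human umbilical vein endothelial cells co-cultured with PBMC (LPS system) were dosed for 24 h. Total protein was stained with 0.1% sulforhodamine B after 10% TCA fixation, read at 560 nm, and fitted bidirectionally against DMSO baseline.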

[10] = read-out: Macrophage colony-stimulating factor (MCSF), CSF1 (gene 1435); assay: BSK_LPS_MCSF: BioMAP Diversity Plus: LPS Assay for Macrophage colony-stimulating factor (MCSF) Biomarker Activity (AID 2283083); settings: primary human HUVEC with PBMC; actives raise or lower the signal
How it was run: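 Human umbilical vein endothelial cells co-cultured with peripheral blood mononuclear cells were exposed to compound for 24 h. M-CSF levels were measured by ELISA, and bidirectional curve fitting used DMSO as the negative control and baseline.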

[11] = read-out: Tissue Factor, F3 (gene 2152); assay: BSK_LPS_TissueFactor: BioMAP Diversity Plus: LPS Assay for Tissue Factor Biomarker Activity (AID 2283084); settings: primary human HUVEC with PBMC; actives raise or lower the signal
How it was run: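 Human umbilical vein endothelial cells co-cultured with peripheral blood mononuclear cells were dosed and stimulated with LPS. Cell-surface CD142 was quantified by ELISA at 24 h. Activity was fitted bidirectionally against DMSO baseline.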

[12] = read-out: Tumor necrosis factor (Homo sapiens) (UniProt P01375); assay: BSK_LPS_TNFa: BioMAP Diversity Plus: LPS Assay for Tumour Necrosis Factor alpha (TNFa) Biomarker Activity (AID 2283085); settings: primary human HUVEC with PBMC; actives raise or lower the signal
How it was run: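 Human umbilical vein endothelial cells co-cultured with PBMC and stimulated with LPS. TNFa was measured by ELISA 24 h after chemical dosing, fitted bidirectionally relative to DMSO.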

[13] = read-out: Vascular cell adhesion molecule 1 (VCAM1), VCAM1 (gene 7412); assay: BSK_LPS_VCAM1: BioMAP Diversity Plus: LPS Assay for Vascular cell adhesion molecule 1 (VCAM1) Biomarker Activity (AID 2283086); settings: primary human HUVEC with PBMC; actives raise or lower the signal
How it was run: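 Human umbilical vein endothelial cells co-cultured with PBMC and stimulated with LPS; VCAM-1 measured by ELISA 24 h after dosing. Bidirectional curve fitting against DMSO baseline; cytotoxicity tracked in parallel by SRB total-protein staining.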

[14] = read-out: CD38, CD38 (gene 952); assay: BSK_SAg_CD38: BioMAP Diversity Plus: SAg Assay for CD38 Biomarker Activity (AID 2283087); settings: primary human HUVEC with PBMC; actives raise or lower the signal
How it was run: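 Human HUVEC plus PBMC co-culture stimulated with superantigen; CD38 measured by ELISA 24 h after chemical dosing. Fluorescence read-out, bidirectional fit against DMSO; cytotoxicity tracked in parallel by SRB and Alamar Blue.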

[15] = read-out: CD40, CD40 (gene 958); assay: BSK_SAg_CD40: BioMAP Diversity Plus: SAg Assay for CD40 Biomarker Activity (AID 2283088); settings: primary human HUVEC with PBMC; actives raise or lower the signal
How it was run: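 Human umbilical vein endothelial cells co-cultured with PBMC; CD40 levels measured by ELISA with fluorescence read-out 24 h after chemical dosing. Gain or loss of signal fitted bidirectionally against DMSO baseline.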

[16] = read-out: CD69, CD69 (gene 969); assay: BSK_SAg_CD69: BioMAP Diversity Plus: SAg Assay for CD69 Biomarker Activity (AID 2283089); settings: primary human HUVEC with PBMC; actives raise or lower the signal
How it was run: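 Primary human vascular co-culture (umbilical vein endothelium with peripheral blood mononuclear cells) exposed to test chemical for 24 h. CD69 levels quantified by fluorescence ELISA; DMSO served as negative control for bidirectional fitting.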

[17] = read-out: E-selectin (Homo sapiens) (UniProt P16581); assay: BSK_SAg_Eselectin: BioMAP Diversity Plus: SAg Assay for Eselectin Biomarker Activity (AID 2283091); settings: primary human HUVEC with PBMC; actives raise or lower the signal
How it was run: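 HUVEC co-cultured with PBMC, compound dosed then read at 24 h; E-selectin measured by ELISA. Activity fitted bidirectionally against DMSO as negative control and baseline.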

[18] = BSK_SAg_PBMCCytotoxicity: PBMC Cytotoxicity Assessment in the BioMAP Diversity Plus: SAg Assay (AID 2283093); settings: primary human HUVEC with PBMC;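 note: PBMC viability measured as Alamar Blue reduction fluorescence at 546/580 nm; fitted both ways against DMSO so a hit may be loss or gain of signal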
How it was run: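 HUVEC/PBMC co-culture; PBMC exposed to chemical 1 h before SEB and TSST-1 activation (20 ng/mL each), incubated 90 h, then Alamar Blue 6 h, fluorescence 546/580 nm. Bidirectional fit versus DMSO baseline.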

[19] = read-out: Interleukin-8 (IL8), CXCL8 (gene 3576); assay: BSK_SAg_IL8: BioMAP Diversity Plus: SAg Assay for Interleukin-8 (IL8) Biomarker Activity (AID 2283094); settings: primary human HUVEC with PBMC; actives raise or lower the signal
How it was run: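 Human umbilical vein endothelial cells co-cultured with PBMC, stimulated with superantigen; IL-8 measured by ELISA 24 h after chemical dosing. Bidirectional fitting versus DMSO; SRB staining in parallel cultures tracks cytotoxicity.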

[20] = BSK_SAg_Proliferation: Cell Proliferation Assessment in the BioMAP Diversity Plus: SAg Assay (AID 2283095); settings: primary human HUVEC with PBMC
How it was run: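 Human umbilical vein endothelial cells co-cultured with PBMC; sulforhodamine B total-protein staining (0.1% SRB after 10% TCA fixation, absorbance 560 nm) at 96 h in sub-confluent culture. Fitted bidirectionally against DMSO.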

Measured: outcome

Chain of Tumor necrosis factor (Homo sapiens) (P01375 whole entry, looked up): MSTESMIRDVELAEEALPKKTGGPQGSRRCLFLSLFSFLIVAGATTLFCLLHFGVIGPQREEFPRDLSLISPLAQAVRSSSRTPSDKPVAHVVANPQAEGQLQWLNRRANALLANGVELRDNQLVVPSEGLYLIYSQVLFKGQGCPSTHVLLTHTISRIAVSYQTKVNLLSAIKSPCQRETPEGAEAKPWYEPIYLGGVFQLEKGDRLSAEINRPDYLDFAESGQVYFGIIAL
Chain of Steroid hormone receptor ERR1 (Homo sapiens) (P11474 whole entry, looked up, the tested form may be a part): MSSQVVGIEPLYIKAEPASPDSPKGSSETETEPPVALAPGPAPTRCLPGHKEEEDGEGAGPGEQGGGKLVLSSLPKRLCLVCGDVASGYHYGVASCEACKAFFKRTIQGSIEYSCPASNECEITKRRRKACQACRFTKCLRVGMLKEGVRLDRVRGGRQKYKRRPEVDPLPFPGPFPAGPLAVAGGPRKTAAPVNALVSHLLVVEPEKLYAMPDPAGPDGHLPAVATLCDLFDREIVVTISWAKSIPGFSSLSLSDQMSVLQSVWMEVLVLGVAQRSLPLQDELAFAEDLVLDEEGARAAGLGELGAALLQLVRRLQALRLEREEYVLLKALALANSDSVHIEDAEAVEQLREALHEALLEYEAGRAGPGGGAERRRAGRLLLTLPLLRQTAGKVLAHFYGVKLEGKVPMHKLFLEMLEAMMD
Chain of E-selectin (Homo sapiens) (P16581 whole entry, looked up): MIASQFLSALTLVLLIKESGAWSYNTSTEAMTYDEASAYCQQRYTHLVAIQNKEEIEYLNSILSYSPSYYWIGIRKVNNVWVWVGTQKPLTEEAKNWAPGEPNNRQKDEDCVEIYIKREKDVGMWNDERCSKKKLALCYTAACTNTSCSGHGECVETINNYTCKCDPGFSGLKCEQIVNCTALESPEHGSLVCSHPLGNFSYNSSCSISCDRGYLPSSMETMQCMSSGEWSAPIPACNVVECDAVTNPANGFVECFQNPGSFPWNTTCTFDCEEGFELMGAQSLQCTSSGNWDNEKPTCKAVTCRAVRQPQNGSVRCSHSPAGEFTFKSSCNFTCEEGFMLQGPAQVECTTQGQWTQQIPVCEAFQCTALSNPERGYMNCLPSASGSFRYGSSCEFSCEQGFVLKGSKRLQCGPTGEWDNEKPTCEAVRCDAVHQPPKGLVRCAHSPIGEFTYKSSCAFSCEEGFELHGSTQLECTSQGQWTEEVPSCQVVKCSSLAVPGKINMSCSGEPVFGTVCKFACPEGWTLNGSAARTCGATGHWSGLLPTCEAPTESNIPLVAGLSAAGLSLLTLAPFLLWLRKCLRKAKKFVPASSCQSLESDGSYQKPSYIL

CN(N=O)c1ccccc1
inactive: [1]

COc1ccc(CO)cc1
not listed: [1]
inactive: all other assays above

CC(C)COP(=O)(OCC(C)C)OCC(C)C
inactive: all assays above

CC1OC(C)OC(C)O1 (stereo unspecified)
inactive: [1]

Reference: PubChem BioAssay (EPA / NIEHS)
